From PubChem
The list is not random: actives were taken first. Their share in the collection is about 2.3%.
Nrf2 activator = activates Nrf2 signaling | AREc32 ARE-luciferase reporter (MCF7-derived line), luminescence, 24 h | actives 0.31% (n = 410,000) | Potency, µM (series often up to 46.1 µM), without a hit: top-dose activation, hits mostly activators; further: potency means the concentration at half of the fitted maximal effect; % of control where 0% means no effect; nearly all actives have a fitted effect of over 65% in size
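Luminescent ARE reporter assay in AREc32_Fluc cells: overnight plating at 37 deg C, 24 hr compound incubation, Steady-Glo added, 30 min RT before reading.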
Anesthetic bind = candidate novel general anesthetic via apoferritin binding. apoferritin/1-aminoanthracene competitive binding, fluorescence. Potency, µM (highest dose often 77.5 µM), inactives show top-dose activity change, negative = displacement, most hits filed as inhibitors. actives 0.074% (n = 350,000). AID 485281; further: potency means the concentration at half of the fitted maximal effect; on the % scale 0 is the no-effect control and ±100 the full control effect; nearly all actives have a fitted effect of over 20% in size
Target sequence (P02791 2-175 limits assumed): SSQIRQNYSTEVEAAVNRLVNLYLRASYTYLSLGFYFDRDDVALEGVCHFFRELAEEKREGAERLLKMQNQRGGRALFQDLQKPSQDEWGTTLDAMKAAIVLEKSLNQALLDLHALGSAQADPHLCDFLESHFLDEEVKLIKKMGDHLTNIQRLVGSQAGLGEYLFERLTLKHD
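Steps: apoferritin (10 uM) was premixed with half-saturated 1-AMA in PBS, compounds were pin-transferred, plates stood 10 min at room temperature, fluorescence was read at 380/535 nm, and curves were fitted with a Hill equation.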
IDH1 R132H inh = blocks human mutant IDH1 R132H enzyme; O75874; IDH1-R132H enzyme, NADPH consumption, diaphorase/resazurin fluorescence; Potency, µM (highest dose often 76.6 µM), for the others: top-dose activity change, negative = inhibition, hits mostly inhibitors; actives 0.093% (n = 390,000); further: potency means the concentration at half of the fitted maximal effect; on the % scale 0 is the no-effect control and ±100 the full control effect; nearly all actives have a fitted effect of over 65% in size
Target sequence (O75874 whole entry R132H, stated change not applied): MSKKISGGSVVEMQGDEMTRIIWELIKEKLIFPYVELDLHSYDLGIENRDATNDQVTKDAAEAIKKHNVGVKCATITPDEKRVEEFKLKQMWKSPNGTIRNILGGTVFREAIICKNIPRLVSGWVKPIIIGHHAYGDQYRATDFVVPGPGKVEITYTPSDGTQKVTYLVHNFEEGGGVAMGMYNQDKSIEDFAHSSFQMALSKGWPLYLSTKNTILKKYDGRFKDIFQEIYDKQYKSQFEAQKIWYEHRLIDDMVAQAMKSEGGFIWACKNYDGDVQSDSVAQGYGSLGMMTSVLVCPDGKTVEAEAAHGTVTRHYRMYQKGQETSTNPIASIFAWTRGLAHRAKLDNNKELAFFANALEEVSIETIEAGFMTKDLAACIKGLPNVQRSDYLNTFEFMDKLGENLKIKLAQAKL
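IDH1-R132H (0.5 ug/mL) preincubated 30 min with compound, then NADPH (0.016 mM) and alpha-KG (2 mM) added; 80 min at RT, pH 7.5. Remaining NADPH coupled via diaphorase/resazurin to fluorescence (540/590 nm); concentration-response curves normalized to no-enzyme control.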
Nrf2 block = blocks Nrf2 signaling; A549 ARE-Fluc reporter, luciferase luminescence, 18-24 h; Potency, µM (titrated, usually from 46 µM), without a hit: top-dose activity change, negative = inhibition, most hits filed as inhibitors; actives 2.1% (n = 360,000); further: potency means the concentration at half of the fitted maximal effect; on the % scale 0 is the no-effect control and ±100 the full control effect; nearly all actives have a fitted effect of over 60% in size
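A549 ARE_Fluc cells (5000/well, 5% FBS OPTI-MEM) pre-incubated 2 h, then treated with compounds 18-24 h at 37C/5% CO2 in concentration-response. CellTiter-Fluor viability read first; BugLite luciferase luminescence after 15 min at room temperature gives Nrf2 activity.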
Giardia killer = kills Giardia lamblia. Giardia lamblia trophozoite viability. activity change, % at 7.66 µM, hits read low. actives 0.15% (n = 340,000); in the data active means activity change below about -80%; inconclusive means between about -30% and that limit;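 further: parasites exposed to compound for two days anaerobically before the ATP read; on the % scale 0 is the no-effect control and ±100 the full control effect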
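Trophozoite viability was measured as ATP-dependent luminescence, read 15-30 min after reagent addition. Before that, parasites at 100 cells/well were exposed to compounds for 48 h, anaerobically, at 37 deg C.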
A549 tox = A549 cytotoxicity, counter-screen for Nrf2 inhibitors; A549 ARE-Fluc cells, CellTiter-Fluor viability, 18-24 h; Potency, µM (highest dose often 46 µM), for the others: at the top dose activity change, negative = cytotoxicity, actives largely listed as inhibitors; actives 0.16% (n = 390,000); AID 504648; further: potency means the concentration at half of the fitted maximal effect; on the % scale 0 is the no-effect control and ±100 the full control effect
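Cytotoxicity counterscreen: CellTiter-Fluor fluorescence was measured in A549 ARE_Fluc cells after 18-24 h of compound exposure in a concentration series. The subsequent BugLite luminescent read reports ARE-luciferase activity.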
Starred values were filed as active, the others as inactive; i = inactive; ? = inconclusive; . = not tested or not shown; ! = a repeat was not active; [ ] = dose if it differs, or a comment. Unless noted, the call rests on the fitted dose curve; in most records, active means well fitted curve in the direction sought with a large enough effect; inconclusive means small, poorly fitted or top-dose-only effect, or another doubt; inactive means no such curve, though single readings can be large; an effect the other way counts as inactive or inconclusive.

SMILES	Nrf2 activator	Anesthetic bind	IDH1 R132H inh	Nrf2 block	Giardia killer	A549 tox
Fc1ccccc1N1CCN(c2ncnc3c2nc2n3CCCC2)CC1	0%	-5%	-6%	21µM*	.	-6%
N#C/C(=C(/O)COc1ccc(Cl)cc1)c1nc2ccccc2s1	2%	-5%	6%	23µM*	-22	16µM*
COc1cc(NC(=O)C(OC(=O)CNC(=O)c2ccccc2)c2ccccc2)c(OC)cc1Cl (configuration not stated)	.	.	.	7%	.	7%
Cc1ccc2[nH]c3c(N4CCc5ccccc5C4)ncnc3c2c1	9%	-13%	5%	7.3µM*	13	-27%
CCOC(=O)c1ccc(N2C(=O)C3CC=CCC3C2=O)cc1 (configuration not stated)	0%	-14%	1%	10%	14	2%
CCOc1ccccc1CNC(=O)C1CCN(c2nnc(C)c3c(C)n(-c4ccc(C)cc4)nc23)CC1	7%	-31%	-15%	23µM*!	-11	?
Cc1ccc(C(=O)C2OC(=O)C(C)(C)C(=O)C2(C)C)cc1 (configuration not stated)	0%	6.3µM*	-2%	.	-9	-2%
CC(C)Oc1ccc(C(=O)Nc2nnc(SCC(=O)N3CCOCC3)s2)cc1	-2%	-4%	0%	5.2µM*	-95*	-3%
COC(=O)C1=C(C)N(c2cc(Cl)cc(Cl)c2)C(=O)C1	?	?	1%	9.2µM*	6	-15%
CCCCn1cnc2c(=O)[nH]c(N)nc21	.	.	.	-11%	-1	1%
CC(C)N(C(=O)[C@H]1C[C@H](CC(=O)NCC23CC4CC(CC(C4)C2)C3)C(=O)N2CCc3c([nH]c4ccc(Cl)cc34)[C@]12C)C(C)C	-1%	.	-4%	?	17	?
Cc1nc2ccc(NS(=O)(=O)c3ccc(F)cc3F)cc2s1	0%	.	8%	13µM*	-9	0%
O=C(CNC(=O)c1cccc(OC(F)F)c1)Nc1ccc(Cl)cc1	0%	-8%	-19%	26µM*	4	-8%
CN(CC(=O)Nc1ccc(F)c(Cl)c1)S(=O)(=O)c1cccc2nsnc12	-1%	-3%	-4%	26µM*	-9	-14%
O=c1c2ccccc2nc(N/N=C/c2c(O)ccc3ccccc23)n1O	5%	-7%	5%	6.5µM*	?	?
CCn1cnc2c(Nc3ccc(CC(=O)N=C(N)N)cc3)nc(C#N)nc21	.	.	.	-20%	.	-2%
O=C(Nc1cccc(NC(=O)c2ccc([N+](=O)[O-])o2)c1)c1ccco1	?	-11%	8%	18%	-85*	-1%
O=S(=O)(c1cccc(F)c1)N1CCN(S(=O)(=O)c2ccc3c(c2)OCCO3)CC1	.	.	.	5%	.	6%
COc1ccc(C(=O)Nc2ccccc2C(=O)N/N=C/c2ccccn2)cc1OC	7%	-8%	-1%	9.2µM*	-18	-13%
C/C(CC(=O)Nc1ccc(Cl)c(C(F)(F)F)c1)=N\NC(=O)c1ccccc1O	9%	-11%	5%	23µM*	-4	?
Cc1ccc(NC(=O)c2ccc3c(c2)NC(=O)c2ccccc2S3)c(Cl)c1	0%	-23%	-11%	?	.	-24%
O=C1NC(c2ccccc2Br)=N/C1=C\c1ccco1	5.6µM*	-11%	2%	17%	-3	-6%
CC1CCC(Nc2nc3c(-c4cccc(C(F)(F)F)c4)nnn3c3ccccc23)CC1 (configuration not stated)	0%	-1%	1%	11%	.	2%
Cc1ccc(C(=O)CSc2nnc(CNc3ccc(C)cc3C)n2Cc2ccco2)cc1	0%	4%	4%	23µM*	-7	?
COc1ccc(NC(=O)CN(C)C(=O)c2cccc(S(=O)(=O)N3CCN(Cc4ccccc4)CC3)c2)cc1	0%	-13%	-5%	?	-25	-4%
SMILES	Nrf2 activator	Anesthetic bind	IDH1 R132H inh	Nrf2 block	Giardia killer	A549 tox
CCC(=O)c1ccc(OCC(=O)Nc2nc(-c3cccnc3)cs2)cc1	0%	.	2%	10%	-10	4%
C#CCCCO/N=C1/C[C@@H](O)[C@@H](O)[C@@H]2[C@@H]3C(=O)N(Cc4ccccc4)C(=O)[C@H]3CC[C@H]12	.	1%[15.3 µM]	.	.	.	.
O=C(COc1ccc(F)cc1)NCc1ccc2c(c1)CCN2C(=O)c1ccccc1	-1%	-8%	0%	.	.	-9%
Cc1cc(NC(=O)c2ccccc2F)n(-c2nc3ccccc3[nH]2)n1	9%	-13%	-1%	-29%	2	-1%
CCOC(=O)N1CCC(n2c(SCC(=O)Nc3ccccc3OC)nc3ccccc3c2=O)CC1	0%	-3%	0%	15µM*	4	.
Cc1cccc(C(=O)Nc2cccc(-c3ccc4nncn4n3)c2)c1	3%	-4%	0%	12µM*	-1	0%
COc1cc2c(cc1OC)C(c1ccc(-c3ccc(Cl)c(Cl)c3)o1)=NCC2	3%	?	?	9.2µM*	-4	.
Cc1ccc(CN2COc3ccc4c(C)cc(=O)oc4c3C2)cc1	-1%	i	0%	12%	.	-6%
CSCC[C@H](NC(=O)[C@H](CC(C)C)NC(=O)CNC(=O)[C@H](Cc1ccc(O)cc1)NC(=O)[C@H](Cc1ccccc1)NC(=O)[C@H](CCC(N)=O)NC(=O)[C@H](CCC(N)=O)NC(=O)[C@@H]1CCCN1C(=O)[C@H](CCCCN)NC(=O)[C@@H]1CCCN1C(=O)[C@@H](N)CCCN=C(N)N)C(N)=O	.	12%	.	.	.	.
COc1c(O)c(O)c2cc(OC)c3c(OC)cc(=O)c4c5c(=O)c(OC)c(C(C)=O)c6c5c(c1CC=6C)c2c34	.	-3%	.	.	.	.
O=C(NC(c1ccc(Cl)cc1)c1ccsc1)C1CCN(CCOc2ccc(Cl)cc2)CC1 (configuration not stated)	8%	.	.	.	.	.
Cc1cc(C)c(NC(=O)C(=O)NCCc2csc(-c3ccc(F)cc3)n2)c(C)c1	0%	8%	-1%	.	.	-17%
Cc1nc(Nc2ccc(C(=O)O)cc2)nc(Nc2ccc(C(=O)O)cc2)c1[N+](=O)[O-]	0%	-5%	10%	?	-21	-21%
Cc1c(C#N)c(NC(=O)CCl)n(Cc2ccccc2)c1C	?	-9%	-6%	-28%	-1	-1%
Cc1nc2c(OCc3cc(Cl)cc(Cl)c3)cccn2c1N(C)C(=O)CCC1CCCC1	-1%	.	.	.	.	.
